Calls of active or inactive are those of the source.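 Rule for the calls, unless noted: active = NADPH fluorescence slope more negative than the mean of all samples by about 3 SD, 99.7% confidence; inactive = the rest.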

The inhibition is the change of the read-out against control, counted positive when it falls.

Assay [1] in a line: inhibitors of TNFa-induced NFkB p65 translocation, primary screen, imaging, HUVEC, MLSMR starter and 10KST1 sets (AID 438;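 active = inhibition above 20% together with a positive visual image hit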;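 note: compound added about 3h40 before a 20 min TNFalpha stimulation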;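 for inhibition: signal is the nuclear over cytoplasmic p65 intensity ratio per well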). Particulars: HUVEC TNFa-induced p65 nuclear translocation; cell count: measured here: nuclei count (cytotoxicity indicator), at 2.08 µM; inhibition: at 2 µM, stronger effect = higher value, 0% TNFa-plus-vehicle, 100% no-TNFa wells.
Assay [2] can be described thus: inhibitors of mutant huntingtin aggregation, primary screen, imaging, exon1htt(103Q)mCFP cells, high-content imaging (AID 483;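 active = visual image review flags a hit and inhibition of aggregation exceeds 20%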;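 note: compound exposure lasted 3 days before fixation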;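 for nuclei count: percent of the per-plate median nuclei count of sample wells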). Particulars: exon1htt(103Q)mCFP cell line, aggregate imaging, at 2 µM; inhibition of aggregation: stronger effect = higher value; nuclei count: measured here: cell count, toxicity.
A short description of assay [3]: inhibitors of E-selectin induction by TNFa, primary screen, imaging, HUVEC, immunofluorescence, MLSMR starter and 10KST1 sets (AID 487;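 active = visually confirmed hit in the image check and inhibition above 20%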;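 for inhibition: signal is fraction of cell area covered by stained E-selectin grains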;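 for nuclei count: 100% = median nuclei count of all wells on the same plate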). Particulars: HUVEC TNFalpha-induced E-selectin immunofluorescence imaging, at 2 µM; inhibition: stronger effect = higher value; nuclei count: measured here: cell number, toxicity.
The target in assay [4] is Voltage-gated potassium channel subunit beta-2 (Rattus norvegicus) (UniProt P62483). Put plainly: KvBeta enzyme negative modulators, primary screen, biochemical, NADPH fluorescence (AID 622;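 active = fluorescence slope higher than the sample average by over 3 SD, cut at about -0.22 in these data, passing the limit was not always enough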;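 note: slope of raw intensity against log time taken from 70 to 1610 s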). Particulars: recombinant KvBeta, 4-cyanobenzaldehyde reduction, at 10 µM, stronger effect = higher value.
Assay [5] shares this target. The experiment in a line: KvBeta positive modulators, primary screen, biochemical, NADPH fluorescence (AID 623).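 Note: fluorescence intensity change per second fitted from 20 to 320 s.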 The settings on record: Recombinant KvBeta, NADPH fluorescence decrease slope, 10 min; at 10 µM; stronger effect = lower value.
For assay [6], the target named is Alpha-2C adrenergic receptor (Homo sapiens) (UniProt P18825). The experiment in a line: modulators of alpha2C/GIRK thallium flux, primary screen, cell-based, HEK293 alpha2C/GIRK1/2 (AID 624;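 active = fluorescence slope after compound addition differing from the mean of all screened samples at 99.7% confidence, in either direction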;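 note: slope of fluorescence ratio to pre-addition baseline per second over 15 to 24 s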). Particulars: thallium flux BTC fluorescence, at 10 µM, actives lie on both sides.
The nature of assay [7]: inhibitors of Sendai virus-induced IRF3 signaling, primary screen, TLR/RLR signaling modifier project, cell-based, Sendai virus stimulus, luciferase, 10K MLSCN set (AID 602276;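 active = inhibition at or above 50% at 10 µM; inactive = inhibition below 50%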;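 note: firefly luciferase from ISG56 promoter only with Renilla not read in this screen; 0% = Sendai virus plus DMSO and 100% = medium plus DMSO without virus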). The settings on record: HEK293 RL24 IRF3 luciferase reporter, at 10 µM, stronger effect = higher value. (A reporter such as luciferase makes a cellular process visible.)
Assay [8] can be described thus: inhibitors of poly I:C-induced TLR3 signaling, primary screen, cell-based, poly I:C stimulus, luciferase, 10K MLSCN set (AID 602277;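 active = inhibition of the reporter signal at or above 50%; inactive = inhibition below 50%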). The settings on record: HEK293-TLR3 RL24 IRF3 luciferase reporter, at 10 µM, stronger effect = higher value.

Chain of Voltage-gated potassium channel subunit beta-2 (Rattus norvegicus) (P62483 whole entry, looked up): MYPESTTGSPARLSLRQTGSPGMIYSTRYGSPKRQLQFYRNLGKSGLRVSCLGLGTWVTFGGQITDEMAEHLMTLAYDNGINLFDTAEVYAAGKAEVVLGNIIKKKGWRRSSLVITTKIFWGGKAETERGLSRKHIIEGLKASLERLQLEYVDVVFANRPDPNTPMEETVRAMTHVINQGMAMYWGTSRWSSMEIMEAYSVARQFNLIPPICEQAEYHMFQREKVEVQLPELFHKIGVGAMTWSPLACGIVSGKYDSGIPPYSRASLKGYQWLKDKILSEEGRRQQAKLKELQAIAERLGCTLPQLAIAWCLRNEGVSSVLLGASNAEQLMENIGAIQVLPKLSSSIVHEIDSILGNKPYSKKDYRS
Chain of Alpha-2C adrenergic receptor (Homo sapiens) (P18825 whole entry, looked up): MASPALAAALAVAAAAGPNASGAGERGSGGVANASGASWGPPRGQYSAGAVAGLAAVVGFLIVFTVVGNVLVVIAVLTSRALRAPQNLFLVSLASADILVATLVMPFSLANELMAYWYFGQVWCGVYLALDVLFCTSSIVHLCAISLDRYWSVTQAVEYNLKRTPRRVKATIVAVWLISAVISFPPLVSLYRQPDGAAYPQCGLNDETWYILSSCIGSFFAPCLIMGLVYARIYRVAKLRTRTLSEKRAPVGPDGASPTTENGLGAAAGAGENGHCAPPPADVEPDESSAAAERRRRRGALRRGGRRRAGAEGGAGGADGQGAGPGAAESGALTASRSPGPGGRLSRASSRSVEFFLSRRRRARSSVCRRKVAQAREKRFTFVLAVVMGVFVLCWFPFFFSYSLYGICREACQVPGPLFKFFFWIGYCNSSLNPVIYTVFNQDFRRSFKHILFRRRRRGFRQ

On to `CCOC(=O)c1ccc(NC(=O)COc2ccc(-n3cnnn3)cc2)cc1`, for which, in assay [1], the cell count came to 354. Moreover, the inhibition in assay [1] was -0.5% (inactive); in assay [3], 5% (inactive); in assay [7] it was 1.41% (inactive); in assay [8] it was 11.4% (inactive). Further, the inhibition of aggregation in assay [2] is -2.9% (inactive). Besides, the nuclei count in assay [2] was found to be 60.6%; in assay [3], 102%. For the same molecule, in assay [4], the fluorescence slope is -0.405 (inactive). Also, in assay [5], the NADPH fluorescence slope was -1.2e-05 (inactive). For the same molecule, the slope in assay [6] is 0.00538 (inactive).

As to `S=C(c1ccc(-c2cc(Cl)ccc2Cl)o1)N1CCOCC1`, the cell count in assay [1] came out at 365. Also, the inhibition in assay [1] was -10.4% (inactive); in assay [3] it was -53.8% (inactive); in assay [7], 21.6% (inactive); in assay [8], 8.92% (inactive). In addition, the inhibition of aggregation in assay [2] was -14% (inactive). Moreover, the nuclei count in assay [2] is 111%; in assay [3] it was 113%. Further, the fluorescence slope in assay [4] was -0.523 (inactive). Moreover, the NADPH fluorescence slope in assay [5] is -6e-06 (inactive). Besides, the slope in assay [6] is 0.00341 (inactive).

For the molecule `CC(=O)NC(Cc1cc(C)ccc1C)C(=O)N1CCN(C(=O)Nc2ccc(C(C)=O)cc2)CC1` (stereo not drawn), the cell count in assay [1] came out at 324. Besides, the inhibition was -2.1% (inactive) in assay [1], -23.1% (inactive) in assay [3], 2.34% (inactive) in assay [7] and -13% (inactive) in assay [8]. The inhibition of aggregation in assay [2] is -26% (inactive). Moreover, the figures for the nuclei count in assay [2] and in assay [3] were 106% and 99.8%, respectively. For the same molecule, the fluorescence slope in assay [4] is -0.378 (inactive). For the same molecule, the NADPH fluorescence slope in assay [5] is -4.4e-05 (inactive). The slope in assay [6] was 0.00656 (inactive).

As to `CC1=C(C)CC2C(=O)N(c3cccc4ccccc34)C(=O)C2C1` (stereo not drawn), in assay [1], the cell count is 705. Further, the inhibition is -2.3% (inactive) in assay [1], -28.7% (inactive) in assay [3], 0.65% (inactive) in assay [7] and 28.7% (inactive) in assay [8]. Also, the inhibition of aggregation in assay [2] is 1.2% (inactive). In addition, the nuclei count in assay [2] and in assay [3] was 106% in each case. In addition, the fluorescence slope in assay [4] is -0.569 (inactive). Besides, the NADPH fluorescence slope in assay [5] is -2.7e-05 (inactive). In assay [6], the slope was 0.00739 (inactive).

On to `Cc1cccc(-n2ncc3c(NCCCO)ncnc32)c1`, for which, in assay [1], the cell count worked out at 840. In addition, the inhibition was 2.3% (inactive) in assay [1], -2.8% (inactive) in assay [3], -58.8% (inactive) in assay [7] and -193% (inactive) in assay [8]. The inhibition of aggregation in assay [2] is -32% (inactive). The nuclei count in assay [2] is 101%; in assay [3], 107%. The fluorescence slope in assay [4] was -0.582 (inactive). For the same molecule, the NADPH fluorescence slope in assay [5] is -1.5e-05 (inactive). Besides, the slope in assay [6] was 0.00564 (inactive).

Regarding `C=CCn1c(SCC(=O)O)nnc1-c1cccc(Cl)c1`, the cell count in assay [1] was found to be 753. The inhibition is 1.3% (inactive) in assay [1], 19.3% (inactive) in assay [3], 8.76% (inactive) in assay [7] and 18.9% (inactive) in assay [8]. The inhibition of aggregation in assay [2] is -0.4% (inactive). Also, the nuclei count came to 103% in assay [2] and 108% in assay [3]. In addition, the fluorescence slope in assay [4] is -0.453 (inactive). The NADPH fluorescence slope in assay [5] was -8e-06 (inactive). For the same molecule, the slope in assay [6] is 0.00296 (inactive).

Regarding `O=C(Nc1nnc(COc2ccc(F)cc2)s1)c1cccs1`, in assay [1], the cell count stood at 585. For the same molecule, the inhibition in assay [1] is 7.2% (inactive); in assay [3] it was -42.4% (inactive); in assay [7], 12.6% (inactive); in assay [8] it was 6.8% (inactive). Besides, the inhibition of aggregation in assay [2] is 3.9% (inactive). Moreover, the nuclei count was determined as 126% in assay [2] and 104% in assay [3]. Besides, the fluorescence slope in assay [4] was -0.52 (inactive). The NADPH fluorescence slope in assay [5] is -2.5e-05 (inactive). The slope in assay [6] is 0.0053 (inactive).

Turning to `Cc1ccc(C(C(=O)NC(C)(C)C)N(C(=O)c2csnn2)c2cccc(F)c2)o1` (stereo not drawn), in assay [1], the cell count was 357. Further, the inhibition in assay [1] was 4.3% (inactive); in assay [3] it was -33.5% (inactive); in assay [7], 8.19% (inactive); in assay [8], 20.7% (inactive). The inhibition of aggregation in assay [2] is 7.8% (inactive). For the same molecule, the nuclei count turned out to be 93.7% in assay [2] and 81.8% in assay [3]. The fluorescence slope in assay [4] was -0.492 (inactive). Besides, the NADPH fluorescence slope in assay [5] is 8.2e-06 (inactive). Besides, the slope in assay [6] was 0.00622 (inactive).

With `CCOC(=O)C1=C(C)OC(N)=C(C#N)C1c1ccoc1` (stereo not drawn), the cell count in assay [1] came out at 558. Also, the inhibition is -4.8% (inactive) in assay [1], 24.7% (inactive) in assay [3], 9.81% (inactive) in assay [7] and 33% (inactive) in assay [8]. The inhibition of aggregation in assay [2] was -7.5% (inactive). Besides, the nuclei count is 81.3% in assay [2] and 78.9% in assay [3]. In addition, the fluorescence slope in assay [4] is -0.428 (inactive). In addition, the NADPH fluorescence slope in assay [5] was -6.9e-05 (inactive). Besides, in assay [6], the slope was 0.00431 (inactive).

Turning to `COCCn1nnnc1CN(CCCN1CCOCC1)Cc1cc2c(C)ccc(C)c2[nH]c1=O`, the cell count in assay [1] is 612. For the same molecule, the inhibition in assay [1] was -8.8% (inactive); in assay [3], 19.5% (inactive); in assay [7], -10.5% (inactive); in assay [8], 15.5% (inactive). Moreover, the inhibition of aggregation in assay [2] was -0.2% (inactive). Further, the nuclei count in assay [2] was 112%; in assay [3], 92.4%. Moreover, the fluorescence slope in assay [4] was -0.49 (inactive). In assay [5], the NADPH fluorescence slope is 3e-05 (inactive). Moreover, the slope in assay [6] is 0.00345 (inactive).

Take `COc1nnc(-c2ccc(C)c(S(=O)(=O)NCCO)c2)c2ccccc12`: the cell count in assay [1] is 325. Moreover, the inhibition is -2.7% (inactive) in assay [1], -17.6% (inactive) in assay [3], 1.8% (inactive) in assay [7] and 28.9% (inactive) in assay [8]. For the same molecule, the inhibition of aggregation in assay [2] was 11.7% (inactive). Moreover, the nuclei count came out at 75.4% in assay [2] and 95.3% in assay [3]. In addition, in assay [4], the fluorescence slope was -0.424 (inactive). Also, in assay [5], the NADPH fluorescence slope is 1e-05 (inactive). Further, the slope in assay [6] was 0.0039 (inactive).

`Cn1nnnc1SCc1cn2cccnc2n1`: the cell count in assay [1] came to 227. Moreover, the inhibition in assay [1] was 0.3% (inactive); in assay [3], -25.9% (inactive); in assay [7] it was 9.85% (inactive); in assay [8], 9.08% (inactive). For the same molecule, the inhibition of aggregation in assay [2] was 9.5% (inactive). Besides, the results for the nuclei count in assay [2] and in assay [3] were 97.2% and 117%, respectively. In addition, the fluorescence slope in assay [4] is -0.106 (inactive). For the same molecule, in assay [5], the NADPH fluorescence slope is 2.9e-05 (inactive). The slope in assay [6] is 0.00615 (inactive).

For the molecule `CC(C)C(=O)Nc1ccc(C(=O)NCc2cccnc2)cc1`, the cell count in assay [1] was found to be 393. The inhibition in assay [1] is 9.4% (inactive); in assay [3] it was -115% (inactive); in assay [7], -10.7% (inactive); in assay [8], -31.6% (inactive). Besides, the inhibition of aggregation in assay [2] was 10% (inactive). Besides, the nuclei count was 102% in assay [2] and 109% in assay [3]. Besides, in assay [4], the fluorescence slope was -0.598 (inactive). In addition, the NADPH fluorescence slope in assay [5] was 1.1e-05 (inactive). For the same molecule, the slope in assay [6] is 0.00588 (inactive).

The values above are taken from PubChem BioAssay.
